Rows were chosen to be rich in hits. Some 1.3% of all compounds tested hit in one or more screens of this group.
A1 inh = inhibitors of the anti-apoptotic protein A1, read as caspase activation; MEF A1-2A-BIM cells, Caspase-Glo 3/7 luminescence, 3 h; percent of clofoctol response, vehicle zero; caspase activation, % (no concentration beside the values); hit rate 0.066% among 330,000;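 active means over half of replicate activation scores above 10%, or exactly half above 10 with the replicate mean above 10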
B2AR ag = activates human beta-2 adrenergic receptor causing internalization. P07550. Am2.2-beta2AR cells, FAP receptor internalization, flow cytometry. response, % (test concentration not listed). hit rate 0.43% among 340,000. AID 504454;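 active means response above a set limit, near 3 SD of response in nonfluorescent compounds, cut at about 42% in these data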
Target sequence (P07550 whole entry, looked up): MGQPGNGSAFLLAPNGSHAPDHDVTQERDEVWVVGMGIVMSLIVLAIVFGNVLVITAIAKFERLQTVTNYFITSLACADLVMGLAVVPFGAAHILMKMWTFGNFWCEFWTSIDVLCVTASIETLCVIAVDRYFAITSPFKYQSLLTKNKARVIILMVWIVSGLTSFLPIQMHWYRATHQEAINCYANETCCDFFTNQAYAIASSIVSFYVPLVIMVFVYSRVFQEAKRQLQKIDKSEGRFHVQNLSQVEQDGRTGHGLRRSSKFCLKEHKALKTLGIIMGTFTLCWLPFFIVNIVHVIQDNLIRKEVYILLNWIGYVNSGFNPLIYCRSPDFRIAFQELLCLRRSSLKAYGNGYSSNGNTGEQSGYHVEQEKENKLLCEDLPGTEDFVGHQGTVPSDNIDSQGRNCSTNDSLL
NTR1 agonist = NTR1 (human) agonism. NTR1-U2OS beta-arrestin-GFP spot imaging, agonist mode. activation, % at 20 µM. hit rate 0.17% among 330,000. AID 493036;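 active means activation at or above 40% of the spot to cytoplasm intensity ratio, with at least 20 cells analyzed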;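 further: 0% = DMSO without peptide and 100% = 100 nM NTR1 peptide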
Target sequence (P30989 whole entry, looked up): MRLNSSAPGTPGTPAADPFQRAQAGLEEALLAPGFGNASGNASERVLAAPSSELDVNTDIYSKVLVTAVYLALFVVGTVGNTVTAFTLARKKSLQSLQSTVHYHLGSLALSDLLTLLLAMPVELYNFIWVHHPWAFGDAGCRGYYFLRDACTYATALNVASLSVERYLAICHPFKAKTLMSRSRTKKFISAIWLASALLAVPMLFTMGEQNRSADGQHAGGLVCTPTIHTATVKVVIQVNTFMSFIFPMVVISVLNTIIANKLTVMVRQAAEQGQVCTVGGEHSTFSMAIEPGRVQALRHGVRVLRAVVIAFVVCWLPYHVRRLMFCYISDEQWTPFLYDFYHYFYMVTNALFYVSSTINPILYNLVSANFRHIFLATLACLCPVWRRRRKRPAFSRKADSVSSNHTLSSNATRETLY
GRK2 aptamer HTS = inhibitors of human GRK2 displacing RNA aptamer; P25098; bead flow cytometry, FAM-aptamer displacement from GRK2; inhibition of aptamer binding, % at 10 µM; hit rate 0.59% among 330,000; AID 488847;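 active means inhibition of aptamer binding above 40%, roughly 3 SD of noise, on plates passing a quality check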;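 further: median bead fluorescence of bound FAM aptamer so fluorescent compounds give negative values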
VLA-4 inh = inhibition in a human VLA-4 binding assay; inhibition, % (about 7 µM as worked out from the volumes in the protocol); AID 2557; VLA-4 expressing cells, ligand binding flow cytometry; hit rate 0.2% among 330,000; P13612; in the data active means inhibition above about 50%
GRK2 CP1 = human GRK2 inhibition confirmation, cherry pick 1; aptamer displacement, % at 10 µM; bead-bound GRK2, FAM-aptamer displacement, flow cytometry; shares compounds with GRK2 aptamer HTS; hit rate 4% among 2,000;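 active means aptamer displacement above 40%, near three times the noise of non-fluorescent compounds, on plates passing quality checks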;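 further: negative values mostly reflect intrinsic compound fluorescence rather than true enhancement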
Aptamer quench = fluorescent aptamer quenching in GRK2 counter-screen dose response. shares compounds with GRK2 aptamer HTS. Fluorescent RNA aptamer beads, flow cytometry; active compounds read high. fluorescence change (kMESF span), kMESF (test concentration not listed). 110 tested, under 10 active;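 active means compounds whose bead fluorescence drops by more than 37 kMESF across the dose range, marking them as dye quenchers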
FAM quench CP1 = counter-screen for GRK2 aptamer inhibitors: fluorescent aptamer quenchers | AID 504580 | shares compounds with GRK2 aptamer HTS | fluorescence response (% of DMSO), % at 10 µM | Carboxyfluorescein RNA aptamer on beads, flow cytometry quenching; active compounds read low | 2,000 tested, under 10 active;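 active means compounds that quench the bead-bound fluorescent RNA probe, cutting fluorescence to under half of the solvent control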;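 further: counterscreen run without GRK2 so only probe quenching by compound is measured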
GRK2 CP2 = confirmation of human GRK2 inhibitors binding RNA aptamer site. shares compounds with GRK2 aptamer HTS. bead-bound GRK2, FAM-aptamer displacement, flow cytometry. inhibition of aptamer binding, % at 10 µM. 360 tested, under 10 active;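 active means inhibition of aptamer binding above 40%, about triple the noise seen with nonglowing compounds, on plates passing quality control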;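 further: negative values mostly come from compounds that fluoresce themselves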
Aptamer quench 2 = quenches fluorescent RNA aptamer, GRK2 hit artifact | shares compounds with GRK2 aptamer HTS | Streptavidin beads, FAM-RNA aptamer fluorescence quenching, flow cytometry | change in fluorescence (kMESF span), kMESF (test concentration not listed) | 25 tested, under 10 active;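 active means compounds quenching the bead-bound labeled aptamer, with fluorescence dropping by more than 37 kMESF over the dose range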
FAM quench SP = counter-screen for GRK2 binding hits: quenchers of fluorescent RNA aptamer. shares compounds with GRK2 aptamer HTS. AID 588494. carboxyfluorescein RNA aptamer beads, flow cytometry quenching; active compounds read low. fluorescence response vs DMSO, % at 10 µM. 360 tested, under 10 active;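 active means response vs DMSO under 50%, meaning signal dropped by over half, treated as fluorescence quencher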;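 further: labelled aptamer on streptavidin beads without GRK2 as a quench counter-screen; 100% = bead fluorescence of DMSO wells and lower means quenching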
FAM quench PS1 = counter-screen for GRK2 aptamer binding inhibitors: aptamer fluorescence quenching; Bead-bound FAM RNA aptamer fluorescence quenching, flow cytometry; active compounds read low; shares compounds with GRK2 aptamer HTS; 35 tested, under 10 active; AID 588496; fluorescence ratio to DMSO, % at 11.1 µM;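 active means compounds that dim the fluorescent label, raw bead signal shifting by over 33 units between lowest and highest dose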
* = called active by the depositor; . = no result shown.

SMILES | A1 inh | B2AR ag | NTR1 agonist | GRK2 aptamer HTS | VLA-4 inh | GRK2 CP1 | FAM quench CP1 | others
C#CCSc1nc2sc3c(c2c(=O)n1C)CCC3 | -0.6 | 2.8 | 6.3 | 55.0* | -35.0 | 52.5* | 164.5 | Aptamer quench=4;GRK2 CP2=66.9*;Aptamer quench 2=-2.9;FAM quench SP=102.0;FAM quench PS1=99.0
O=C(O)c1ccc(/C=C2\SC(=S)N(NC(=O)c3ccccc3[N+](=O)[O-])C2=O)cc1 | -0.4 | 0.8 | 2.3 | 47.0* | 19.9 | 1.2 | 101.0
Cc1ccc2[nH]c3c(=O)n(CC(=O)NCCCN4CCN(c5ccc(F)cc5)CC4)ncc3c2c1 | -0.5 | 1.4 | -0.5 | 45.0* | 20.6 | 23.6 | 97.7
Cc1cc(C)cc(C(=O)Nc2cccnc2)c1 | -0.6 | -4.8 | -0.1 | 82.0* | 13.6 | -1.6 | 99.0
CN(C)S(=O)(=O)c1ccc(C(=O)NCc2ccco2)cc1 | 0.3 | 13.9 | 2.6 | 0.0 | -3.8 | . | .
CCc1ccccc1NC(=O)CCS(=O)(=O)c1ccc(OC)cc1 | 0.4 | 11.9 | 0.2 | 53.0* | 10.7 | 27.3 | 98.8 | Aptamer quench=2.8;Aptamer quench 2=0.3
O=C(CSc1oc(-c2ccc(F)cc2)nc1S(=O)(=O)c1ccc(F)cc1)NCC1CCCO1 (stereo unspecified) | 0.0 | -7.6 | 0.9 | 1.0 | 6.9 | . | .
O=C(Cn1ncc(Cl)c(Cl)c1=O)N1CCN(Cc2ccccc2)CC1 | . | 16.5 | . | . | . | . | .
CCN(CC)c1ccc(NC(=O)CCS(=O)(=O)c2ccc(Br)cc2)c(C)c1 | 0.5 | 2.9 | -0.3 | 83.0* | 21.6 | 72.8* | 91.4 | Aptamer quench=54.7*;Aptamer quench 2=4.6;FAM quench PS1=98.0
Cc1ccc(C(=O)Nc2cccc(-c3ccc(N4CCOCC4)nn3)c2)cc1 | -4.1 | 3.4 | 2.0 | 2.0 | 1.2 | 1.1 | 102.3
O=C(N=Nc1c(O)[nH]c2ccc([N+](=O)[O-])cc12)c1ccccc1Cl | 0.8 | -1.8 | 2.7 | 3.0 | 0.4 | . | .
Nc1cnc(Nc2ccc(Br)cc2)nc1N | -1.1 | 13.1 | -2.0 | 0.0 | -5.1 | . | .
COc1ccc(Cl)cc1N(CC(=O)Nc1ccccc1C(=O)NCc1ccco1)S(C)(=O)=O | 1.1 | -18.0 | 3.3 | 20.0 | 21.9 | -0.4 | 100.9
Cc1cc(=O)oc2cc(NC(=O)CCOc3ccccc3)ccc12 | -1.3 | -4.7 | -0.9 | 0.0 | -1.6 | . | .
Cc1ccc(C2(C)NC(=O)N(CC(=O)NNC(=O)c3cc(C)oc3C)C2=O)cc1 (stereo unspecified) | 1.3 | 0.4 | -0.2 | 3.0 | 8.4 | . | .
CCOC(=O)c1c(NC(=O)CCS(=O)(=O)c2ccccc2)sc2c1CCN(C(C)C)C2 | -0.7 | 4.9 | -0.8 | 0.0 | 3.1 | . | .
CC(=O)n1c(=O)c2ccccc2c(=O)n1-c1ccccc1 | -0.7 | 6.8 | -1.2 | 23.0 | 1.2 | -29.2 | 213.3
CN1CCc2c(sc(NC(=O)CS(=O)(=O)c3ccccc3)c2C(N)=O)C1 | 1.8 | 1.4 | -1.8 | 3.0 | 10.4 | . | . | GRK2 CP2=-3.9;FAM quench SP=100.0
CC1CCC2(CC1)NC(=O)N(CC(=O)NCc1ccc(F)cc1)C2=O (stereo unspecified) | 0.6 | -1.5 | -2.2 | 1.0 | 18.1 | . | .
Cc1ccc2oc(=O)c3cnn(CC(=O)NCCc4ccsc4)c3c2c1 | 0.1 | 31.4 | 1.0 | 61.0* | -3.1 | 4.9 | 102.5
Cc1cccc(N2CCN(C(=O)c3ccc4nc(N5CCCCC5)sc4c3)CC2)c1C | -0.4 | 8.5 | 14.8 | 0.0 | 1.9 | . | .
CN(C)C(CNC(=O)C1CCCN(C(=O)c2ccc(Cl)cc2)C1)c1ccco1 (stereo unspecified) | 1.2 | -2.0 | -1.4 | 68.0* | 12.6 | -5.4 | 95.1
O=[N+]([O-])c1ccc(N2CCN(c3ccc(Cl)nn3)CC2)cc1NC1CC1 | 0.3 | -3.2 | 1.1 | 64.0* | 35.3 | -0.8 | 98.6
Cc1nc(SCC(=O)NCc2ccco2)[nH]c(=O)c1C | 0.4 | -2.6 | 0.4 | 8.0 | 6.7 | . | . | GRK2 CP2=-26.5;FAM quench SP=103.0
CC(Nc1nc(-c2ccc(F)cc2)cs1)c1nc2cc(Cl)c(N3CCCCC3)cc2n1CCOCCO (stereo unspecified) | 0.5 | 3.4 | 4.5 | 0.0 | -15.1 | -1.4 | 102.9
SMILES | A1 inh | B2AR ag | NTR1 agonist | GRK2 aptamer HTS | VLA-4 inh | GRK2 CP1 | FAM quench CP1 | others
Cc1ccccc1NC(=O)CCS(=O)(=O)c1ccc(Br)cc1 | 0.5 | -5.2 | 0.9 | 41.0* | 12.4 | 18.4 | 102.3 | Aptamer quench 2=-6.9;FAM quench PS1=97.0
CCOC(=O)C(C)Sc1nc2c(c(=O)[nH]c(=O)n2C)n1C/C=C(/C)Cl (stereo unspecified) | 0.8 | 2.6 | 0.6 | 58.0* | 0.0 | 57.7* | 97.5 | Aptamer quench=-0.8
CC1(C)NC(=O)N(CC(=O)Nc2ccc(-n3cnnn3)cc2)C1=O | -1.8 | 4.6 | 1.7 | 28.0 | -6.5 | 1.9 | 95.1
CC1=C/C(=C(\c2ccc(O)c(C)c2)c2ccccc2S(=O)(=O)O)C=CC1=O | 0.1 | 2.1 | -0.3 | 1.0 | 11.4 | . | .
CC(CCc1ccccc1)NC(=O)c1ccc2nc(N3CCOCC3)sc2c1 (stereo unspecified) | 0.3 | -0.3 | 2.2 | 0.0 | 9.0 | . | .
CCc1cc(C(=O)N2CCCc3ccccc32)sc1C | 0.6 | 1.2 | 1.4 | 3.0 | -6.0 | . | .
Cc1ccc(S(=O)(=O)N2CCN(C(=O)CN3C(=O)CNC3=O)CC2)cc1 | -0.4 | -0.1 | -0.3 | 0.0 | 5.5 | . | .
CC(C(=O)Nc1ccc(F)cc1Cl)N1CCN(S(=O)(=O)c2cccs2)CC1 (stereo unspecified) | . | -1.6 | 2.0 | 2.0 | 2.8 | . | .
COc1ccc(C2/C(=C(/O)c3ccc4c(c3)CC(C)O4)C(=O)C(=O)N2CCCN2CCOCC2)cc1 (stereo unspecified) | -0.4 | 3.6 | 0.2 | 0.0 | 8.5 | . | .
Nc1[nH]nc2c1NN(c1ccc(Cl)cc1Cl)N2 | -0.7 | 6.2 | -0.5 | 0.0 | 2.2 | . | .
COc1ccc(C(=O)OCC(=O)Nc2ccc3c(c2)OCO3)cc1S(=O)(=O)N1CCOCC1 | . | 1.2 | 0.6 | . | . | . | .
COCCn1nnnc1C(c1ccccn1)N1CCN(c2cc(Cl)ccc2C)CC1 (stereo unspecified) | -0.3 | 23.4 | -0.3 | 97.0* | 5.9 | -1.1 | 102.0
COc1ccccc1C(=O)NC(=O)COC(=O)c1cccc(C)c1O | -0.3 | -9.9 | 4.4 | 2.0 | -2.8 | . | .

Compound activity from PubChem.
